# Test results published in PubChem BioAssay (NCATS).
# Values joined by “and” are separate entries in the source; they are usually repeats but may differ in a detail not shown here. Identical values can stand only once. Inconclusive results are not listed. A call without a number means that no potency is given here. Active and inactive are the calls of the source. The call rests on the fitted dose curve; in most records, active means well fitted curve in the direction sought with a large enough effect; inconclusive means small, poorly fitted or top-dose-only effect, or another doubt; inactive means no such curve, though single readings can be large; an effect the other way counts as inactive or inconclusive.
# What was measured:
# [1] = biological target: Parathyroid hormone/parathyroid hormone-related peptide receptor (Homo sapiens) (UniProt Q03431); assay: qHTS for PTHR1 Agonists: Optimization Screen against the NCGC LOPAC library (AID 1347079);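 further: GloSensor cAMP luminescence in HEK-293 GP2 cells expressing human PTHR1 with IBMX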
# Sequence of Parathyroid hormone/parathyroid hormone-related peptide receptor (Homo sapiens) (Q03431 whole entry, looked up): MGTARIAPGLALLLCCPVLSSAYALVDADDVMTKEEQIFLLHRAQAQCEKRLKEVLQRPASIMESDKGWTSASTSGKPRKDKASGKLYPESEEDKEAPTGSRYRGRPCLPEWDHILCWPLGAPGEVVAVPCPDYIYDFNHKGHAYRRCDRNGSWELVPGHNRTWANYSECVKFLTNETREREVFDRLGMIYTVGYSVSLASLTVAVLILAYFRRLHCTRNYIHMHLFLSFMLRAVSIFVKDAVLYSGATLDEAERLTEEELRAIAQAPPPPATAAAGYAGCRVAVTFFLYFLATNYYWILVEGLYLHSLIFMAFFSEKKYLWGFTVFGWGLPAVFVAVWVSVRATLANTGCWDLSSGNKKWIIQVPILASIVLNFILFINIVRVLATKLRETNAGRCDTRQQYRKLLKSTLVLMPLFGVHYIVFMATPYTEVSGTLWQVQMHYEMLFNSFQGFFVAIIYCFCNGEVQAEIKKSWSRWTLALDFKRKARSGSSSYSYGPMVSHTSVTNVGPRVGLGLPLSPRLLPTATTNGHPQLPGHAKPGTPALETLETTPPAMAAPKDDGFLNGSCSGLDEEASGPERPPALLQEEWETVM
# In short: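 Compounds were tested across a qHTS titration. PTHR1-expressing GP2 cells report cAMP rises via GloSensor luminescence after 1 hr compound exposure at 37C with IBMX present.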
# [2] = qHTS of pediatric cancer cell lines to identify multiple opportunities for drug repurposing: Primary screen for SJ-GBM2 cells (AID 1347091); further: potency means the concentration at half of the fitted maximal effect
# In short: (§1)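 Eight- or eleven-point concentration series, 48 h treatment at 37 degrees C in growth media; readout CellTiter-Glo luminescence. Potency and efficacy were taken from the concentration-response curves.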
# [3] = qHTS of pediatric cancer cell lines to identify multiple opportunities for drug repurposing: Primary screen for SK-N-MC cells (AID 1347093); further: potency means the concentration at half of the fitted maximal effect
# In short: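 Metabolically active cells were quantified by ATP-dependent luminescence (CellTiter-Glo, 15 min at room temperature) following 48 h treatment. Cells had been plated at 500-1,000 per well and settled for 5 h beforehand.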
# [4] = qHTS of pediatric cancer cell lines to identify multiple opportunities for drug repurposing: Primary screen for BT-37 cells (AID 1347094); further: potency means the concentration at half of the fitted maximal effect
# In short: (§2)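 Cells plated at 500-1,000/well in growth medium, compounds added after 5 h. MIPE tested at 11 points (from 0.78 nM), NPC at 8 points (from 0.59 nM). CellTiter-Glo luminescence after 48 h; concentration-response curves from primary screen.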
# [5] = qHTS of pediatric cancer cell lines to identify multiple opportunities for drug repurposing: Primary screen for NB-EBc1 cells (AID 1347095); further: potency means the concentration at half of the fitted maximal effect
# In short: as §2
# [6] = qHTS of pediatric cancer cell lines to identify multiple opportunities for drug repurposing: Primary screen for Saos-2 cells (AID 1347097); further: nearly all actives have a fitted effect of over 40% in size; further: potency means the concentration at half of the fitted maximal effect
# In short: as §2
# [7] = qHTS of pediatric cancer cell lines to identify multiple opportunities for drug repurposing: Primary screen for NB1643 cells (AID 1347099); further: nearly all actives have a fitted effect of over 50% in size; further: potency means the concentration at half of the fitted maximal effect
# In short: as §2
# [8] = qHTS of pediatric cancer cell lines to identify multiple opportunities for drug repurposing: Primary screen for LAN-5 cells (AID 1347100); further: potency means the concentration at half of the fitted maximal effect
# In short: (§3)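 Cells (500-1,000/well) in growth media were settled 5 h at 37 degrees C, then given compounds for 48 h. Viability was read as CellTiter-Glo luminescence. Primary runs used MIPE at 11 points (0.78 nM-46 µM) and NPC at 8 points (0.59 nM-46 µM); follow-ups used 11 points.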
# [9] = qHTS of pediatric cancer cell lines to identify multiple opportunities for drug repurposing: Primary screen for BT-12 cells (AID 1347101); further: nearly all actives have a fitted effect of over 25% in size; further: potency means the concentration at half of the fitted maximal effect
# In short: (§4)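 Cells (500-1,000/well) rested 5 h, then received compounds for 48 h; metabolically active cells were measured by CellTiter-Glo luminescence. Final concentrations spanned up to 46 µM (MIPE, 11-point) or 0.59 nM-46 µM (NPC, 8-point) in primary screens, 11-point in follow-ups.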
# [10] = qHTS of pediatric cancer cell lines to identify multiple opportunities for drug repurposing: Primary screen for Rh18 cells (AID 1347102); further: nearly all actives have a fitted effect of over 65% in size; further: potency means the concentration at half of the fitted maximal effect
# In short: as §3
# [11] = qHTS of pediatric cancer cell lines to identify multiple opportunities for drug repurposing: Primary screen for OHS-50 cells (AID 1347103); further: nearly all actives have a fitted effect of over 40% in size; further: potency means the concentration at half of the fitted maximal effect
# In short: as §4
# [12] = qHTS of pediatric cancer cell lines to identify multiple opportunities for drug repurposing: Primary screen for RD cells (AID 1347104); further: nearly all actives have a fitted effect of over 55% in size; further: potency means the concentration at half of the fitted maximal effect
# In short: as §2
# [13] = qHTS of pediatric cancer cell lines to identify multiple opportunities for drug repurposing: Primary screen for control Hh wild type fibroblast cells (AID 1347106); further: nearly all actives have a fitted effect of over 55% in size; further: potency means the concentration at half of the fitted maximal effect
# In short: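 Viability after 48 h compound treatment at 37C, 500-1,000 cells/well, read as ATP luminescence with CellTiter-Glo. Primary screens used 11-point (MIPE, 0.78 nM-46 µM) or 8-point (NPC, 0.59 nM-46 µM) final concentrations; follow-up screens used 11-point dilutions.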
# [14] = qHTS of pediatric cancer cell lines to identify multiple opportunities for drug repurposing: Primary screen for Rh30 cells (AID 1347107); further: nearly all actives have a fitted effect of over 75% in size; further: potency means the concentration at half of the fitted maximal effect
# In short: as §3
# [15] = qHTS of pediatric cancer cell lines to identify multiple opportunities for drug repurposing: Primary screen for DAOY cells (AID 1347090); further: nearly all actives have a fitted effect of over 55% in size; further: potency means the concentration at half of the fitted maximal effect
# In short: as §1
# [16] = qHTS of pediatric cancer cell lines to identify multiple opportunities for drug repurposing: Primary screen for A673 cells (AID 1347092); further: nearly all actives have a fitted effect of over 45% in size; further: potency means the concentration at half of the fitted maximal effect
# In short: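 48 h compound exposure, A673, 500-1,000 cells/well, 37 degrees C/5% CO2. MIPE: 11-point, 0.78 nM-46 µM; NPC: 8-point, 0.59 nM-46 µM (final). Readout CellTiter-Glo luminescence after 15 min RT.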
# [17] = qHTS of pediatric cancer cell lines to identify multiple opportunities for drug repurposing: Primary screen for SK-N-SH cells (AID 1347098); further: nearly all actives have a fitted effect of over 65% in size; further: potency means the concentration at half of the fitted maximal effect
# In short: as §4
# [18] = qHTS of pediatric cancer cell lines to identify multiple opportunities for drug repurposing: Primary screen for U-2 OS cells (AID 1347096); further: nearly all actives have a fitted effect of over 50% in size; further: potency means the concentration at half of the fitted maximal effect
# In short: as §3
# [19] = qHTS of pediatric cancer cell lines to identify multiple opportunities for drug repurposing: Primary screen for MG 63 (6-TG R) cells (AID 1347105); further: nearly all actives have a fitted effect of over 50% in size; further: potency means the concentration at half of the fitted maximal effect
# In short: as §2
# [20] = qHTS of pediatric cancer cell lines to identify multiple opportunities for drug repurposing: Primary screen for TC32 cells (AID 1347089); further: nearly all actives have a fitted effect of over 60% in size; further: potency means the concentration at half of the fitted maximal effect
# In short: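 In the primary qHTS, MIPE compounds were tested at 11 concentrations (0.78 nM to 46 µM) and NPC compounds at 8 (0.59 nM to 46 µM) on TC32 cells for 48 h. CellTiter-Glo luminescence gave viability.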
SMILES,outcome [1],Potency [2],Potency [3],Potency [4],Potency [5],Potency [6],Potency [7],Potency [8],Potency [9],Potency [10],Potency [11],Potency [12],Potency [13],Potency [14],Potency [15],Potency [16],Potency [17],Potency [18],Potency [19],Potency [20]
COc1cccc(-c2cc(=O)c3ccccc3o2)c1N,inactive,inactive,0.662 µM (active),inactive,inactive,inactive,20.9 µM (active),inactive,inactive,inactive,inactive,13.2 µM (active),inactive,inactive,–,–,–,–,–,–
CCCCC1C(=O)N(c2ccccc2)N(c2ccccc2)C1=O,inactive,inactive,–,inactive,inactive,–,inactive,inactive,inactive,inactive,inactive,inactive,inactive,inactive,inactive,inactive,inactive,–,–,–
CN(C)CCC(c1ccccc1)c1ccccn1 (stereo not drawn),inactive,inactive,inactive,inactive,inactive,inactive,inactive,inactive,inactive,inactive,inactive,inactive,inactive,inactive,inactive,inactive,inactive,inactive,inactive,–
NCCS,inactive,inactive,inactive,inactive,inactive,inactive,inactive,inactive,inactive,inactive,inactive,inactive,inactive,inactive,inactive,–,inactive,inactive,inactive,inactive
O=C(NCCN1CCOCC1)c1ccc(Cl)cc1,inactive,inactive,–,inactive,inactive,inactive,inactive,inactive,inactive,inactive,inactive,inactive,inactive,inactive,inactive,inactive,inactive,–,inactive,inactive
CCN(CC)C(=O)c1ccc(O)c(OC)c1,inactive,inactive,inactive,inactive,inactive,inactive,inactive,inactive,inactive,inactive,inactive,inactive,inactive,inactive,inactive,inactive,inactive,inactive,inactive,–
CC1(C)CCC2=C(O1)c1ccccc1C(=O)C2=O,inactive,–,23.5 µM (active),–,18.7 µM (active),18.7 µM (active),23.5 µM (active),–,30.6 µM (active),–,–,33.2 µM (active),inactive,–,–,23.5 µM (active),–,inactive,–,inactive
Clc1ccc(Cn2c(CN3CCCC3)nc3ccccc32)cc1,inactive,inactive,inactive,–,inactive,–,inactive,inactive,–,–,–,inactive,inactive,inactive,inactive,–,–,inactive,inactive,–
CC(=O)CCCCn1c(=O)c2c(ncn2C)n(C)c1=O,inactive,inactive,inactive,inactive,inactive,inactive,–,inactive,inactive,inactive,inactive,inactive,inactive,inactive,inactive,–,inactive,inactive,inactive,inactive
N#CC1(c2ccc(NC(=O)c3cccnc3NCc3ccncc3)cc2)CCCC1,–,inactive,inactive,–,inactive,–,inactive,inactive,–,–,–,inactive,inactive,inactive,inactive,inactive,inactive,inactive,inactive,inactive
O=C(OCC#CCSc1nnc(-c2cccc3ccccc23)o1)c1cc2ccccc2s1,–,inactive,inactive,inactive,–,inactive,inactive,inactive,inactive,inactive,inactive,inactive,inactive,inactive,inactive,inactive,–,inactive,inactive,inactive
O=c1ccn([C@@H]2O[C@H](CO)[C@H](O)[C@H]2O)c(=O)[nH]1,–,inactive,inactive,inactive,inactive,inactive,–,inactive,inactive,inactive,inactive,inactive,inactive,inactive,inactive,inactive,–,inactive,inactive,inactive
CC(C)n1nc(-c2ccc3oc(N)nc3c2)c2c(N)ncnc21,–,0.0019 µM (active),0.001 µM (active),0.0043 µM (active),0.0132 µM (active),0.935 µM (active),–,18.7 µM (active),0.306 µM (active),0.235 µM (active),0.0012 µM (active),0.0296 µM (active),–,11.8 µM (active),0.0148 µM (active),0.0037 µM (active),21.5 µM (active),0.148 µM (active),0.0007 µM (active),11.7 nM (active)
COc1ccc2cccc(CCNC(C)=O)c2c1,–,inactive,inactive,inactive,inactive,inactive,–,inactive,inactive,inactive,inactive,inactive,inactive,inactive,inactive,inactive,inactive,inactive,inactive,inactive
CN1C[C@H]2c3ccccc3Oc3ccc(Cl)cc3[C@@H]2C1,–,inactive,inactive,inactive,inactive,inactive,–,inactive,inactive,inactive,21.9 µM (active),inactive,inactive,–,inactive,inactive,inactive,–,inactive,inactive
O=c1cc(-c2ccccc2)oc2cc(O)c(O)c(O)c12,–,inactive,inactive,–,inactive,18.7 µM (active),inactive,–,–,–,–,inactive,inactive,–,inactive,inactive,inactive,–,inactive,inactive
O=C1c2ccccc2-[n+]2ccc3c([nH]c4ccccc43)c21,–,0.833 µM (active),1.32 µM (active),2.43 µM (active),0.833 µM (active),2.35 µM (active),5.26 µM (active),1.66 µM (active),6.85 µM (active),2.35 µM (active),2.17 µM (active),1.87 µM (active),9.35 µM (active),4.18 µM (active),2.96 µM (active),1.18 µM (active),1.52 µM (active),–,2.96 µM (active),4660 nM (active)
COc1ccc2c(Oc3ccc(NC(=O)c4c(C)n(CC(C)(C)O)n(-c5ccccc5)c4=O)nc3)ccnc2c1,–,0.469 µM (active),29.6 µM (active),–,–,–,–,inactive,–,–,5.44 µM (active),inactive,inactive,inactive,inactive,inactive,–,inactive,inactive,inactive
CC[C@]1(O)C[C@@H]2CN(CCc3c([nH]c4ccccc34)[C@@](C(=O)OC)(c3cc4c(cc3OC)N(C)[C@H]3[C@@](O)(C(=O)OC)[C@H](OC(C)=O)[C@]5(CC)C=CCN6CC[C@]43[C@@H]65)C2)C1,–,0.075 µM (active),33.5 nM (active) and 106 nM (active),43.7 nM (active) and 174 nM (active),0.188 µM (active),42.2 nM (active) and 168 nM (active),–,0.133 µM (active),43.7 nM (active) and 347 nM (active),–,30.9 nM (active) and 138 nM (active),21.1 nM (active) and 211 nM (active),–,inactive,26.6 nM (active) and 133 nM (active),21.1 nM (active) and 133 nM (active),–,–,–,118 nM (active) and 592 nM (active)
CC(C)C(=O)Oc1ccc(CO)cc1[C@H](CCN(C(C)C)C(C)C)c1ccccc1,–,inactive,inactive,inactive,inactive,inactive,–,inactive,inactive,–,–,inactive,inactive,–,inactive,inactive,inactive,inactive,inactive,inactive
O=C(O)c1ccccc1C(=O)Nc1ccc(-c2ccccc2)cc1,–,inactive,inactive,inactive,inactive,inactive,–,inactive,inactive,inactive,inactive,inactive,inactive,inactive,inactive,inactive,–,–,inactive,inactive
COc1ccc(-c2coc3cc(O)ccc3c2=O)cc1,–,inactive,inactive,inactive,inactive,inactive,–,inactive,inactive,inactive,inactive,inactive,inactive,–,inactive,inactive,inactive,inactive,inactive,inactive
NC[C@@H]1O[C@@H](O[C@H]2[C@@H](O)[C@H](O[C@@H]3[C@@H](O)[C@@H](N)C[C@H](N)[C@H]3O[C@H]3O[C@H](CN)[C@@H](O)[C@@H](O)[C@H]3N)O[C@H]2CO)[C@H](N)[C@@H](O)[C@@H]1O,–,inactive,inactive,inactive,inactive,inactive,inactive,inactive,inactive,inactive,inactive,inactive,inactive,–,inactive,inactive,inactive,–,inactive,inactive
CC[C@H]1OC(=O)[C@H](C)[C@@H](O[C@H]2C[C@@](C)(OC)[C@@H](O)[C@H](C)O2)[C@H](C)[C@@H](O[C@@H]2O[C@H](C)C[C@H](N(C)C)[C@@H]2O)[C@](C)(O)C[C@@H](C)CN(C)[C@H](C)[C@@H](O)[C@]1(C)O,–,inactive,inactive,–,inactive,–,inactive,–,inactive,inactive,inactive,–,inactive,inactive,inactive,inactive,–,inactive,inactive,inactive
Cc1ccc(C(=O)Nc2cccc(C(F)(F)F)c2)cc1Nc1nc(-c2cccnc2)nc2c1cnn2C,–,7.43 µM (active),9.35 µM (active),24.3 µM (active),8.33 µM (active),–,7.43 µM (active),13.2 µM (active),24.3 µM (active),20.9 µM (active),21.7 µM (active),14.8 µM (active),inactive,–,14.8 µM (active),9.35 µM (active),inactive,inactive,18.7 µM (active),inactive
Cc1cnc(C(=O)O)c[n+]1[O-],–,inactive,inactive,inactive,inactive,inactive,inactive,inactive,inactive,inactive,inactive,inactive,inactive,inactive,inactive,inactive,–,inactive,inactive,inactive
